Several values for one entry are separate records, joined by “and”; a condition that tells them apart may be missing. Equal entries are not always repeated. Records with an inconclusive call do not appear. A call without a number means that no potency is given here. Activity calls are given as the source filed them. The call rests on the fitted dose curve.
Potency means the concentration at half of the fitted maximal effect.

Chain of Acetylcholinesterase (Homo sapiens) (P22303 whole entry, looked up): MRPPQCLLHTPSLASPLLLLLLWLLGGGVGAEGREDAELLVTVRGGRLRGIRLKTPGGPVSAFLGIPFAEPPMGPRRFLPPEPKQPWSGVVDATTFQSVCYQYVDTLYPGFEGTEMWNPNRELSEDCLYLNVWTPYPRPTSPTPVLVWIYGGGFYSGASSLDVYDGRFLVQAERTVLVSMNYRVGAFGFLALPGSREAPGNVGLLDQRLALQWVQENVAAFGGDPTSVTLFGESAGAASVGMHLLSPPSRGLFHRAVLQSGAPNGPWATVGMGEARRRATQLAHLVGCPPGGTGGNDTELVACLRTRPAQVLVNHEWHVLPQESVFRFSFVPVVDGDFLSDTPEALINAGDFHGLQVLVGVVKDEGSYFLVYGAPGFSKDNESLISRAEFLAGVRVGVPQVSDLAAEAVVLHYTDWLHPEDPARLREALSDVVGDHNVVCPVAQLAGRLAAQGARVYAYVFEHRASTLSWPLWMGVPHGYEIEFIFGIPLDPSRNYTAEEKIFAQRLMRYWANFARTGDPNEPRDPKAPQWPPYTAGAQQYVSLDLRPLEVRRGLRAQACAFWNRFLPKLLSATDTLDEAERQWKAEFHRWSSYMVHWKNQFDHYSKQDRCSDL

This assay has as its target Acetylcholinesterase (Homo sapiens) (UniProt P22303). Briefly: Acetylcholinesterase (AChE) small molecule antagonists: colormetric cell-based qHTS assay (AID 1347395). Further: nearly all actives have a fitted effect of over 30% in size. As to conditions: SH-SY5Y cells AChE activity, colorimetric (Ellman); series mostly up to 115 µM. An excerpt: National Center for Advancing Translational Sciences [NCATS]
Division of Preclinical Innovation [DPI]
U.S. Environmental Protection Agency [EPA]
National Institutes of Environmental Health Sciences [NIEHS]
National Toxicology Program [NTP]
U.S. Food and Drug Administration [FDA]
Acetylcholinesterase (AChE) is the primary cholinesterase in the body that hydrolyzes a key neurotransmitter, acetylcholine. Inhibition of AChE activity can lead to neurotoxicity. The known inhibitors include organophosphorous pesticides (OP), chemical warfare agents, drugs, and various phytochemicals.
A homogenous cell-based assay using the Amplite Colormetric acetylcholinesterase assay kit (AAT Bioquest, Sunnyvale, CA) was used to evaluate the chemicals in the Tox21 10K library that inhibit AChE activity. The assay uses 5, 5-dithiobis-(2-nitrobenzoic acid) (DTNB) to quantify the thiocholine produced from the hydrolysis of acetylthiocholine by AChE from the SH-SY5Y cells.
Tox21 Assay Protocol Summary:
For the cell-based AChE assay, 2,000 SH-SY5Y cells in 4 uL/well were dispensed into black, clear-bottom 1536-well plates using a Multidrop Combi dispenser (Thermo Scientific, MA). The assay plates were incubated overnight at 37 C to allow cells to attach to the wells, followed by the transfer of 23 nL of compound or DMSO (vehicle control) by a Pintool Station (Wako Automation, CA). The plates were incubated for 30 min at 37 C and 5% CO2, followed by the addition of 4 uL of detection cocktail solution (DTNB, acetylthiocholine) into each well using a Flying Reagent Dispenser (Beckman Coulter, CA) and then 90 min incubation at 37 C.
As to `Nc1ccc(-c2ccccc2)cc1`, the Potency result is “inactive”.
On to `CCN(CC)C(=O)SCc1ccc(Cl)cc1`, for which the Potency result is “inactive”.
`COP(=S)(OC)Oc1cc(Cl)c(Cl)cc1Cl`: the Potency result was “inactive”.
The result for `COC(=O)c1sccc1S(=O)(=O)NC(=O)Nc1nc(C)nc(OC)n1` reads “inactive”; that for `C=CCN(CC=C)C(=O)C(Cl)Cl`, “inactive”.
Regarding `NCc1cccnc1`, the Potency entry was “inactive”.
Regarding `O=P(O)(O)CCCl`, the Potency was 40.7 µM (active) and 39.8 µM (active).
In the case of `Nc1ccncc1` it was “inactive”; in that of `CCOC(=O)C(C)OC(=O)c1cc(Oc2ccc(C(F)(F)F)cc2Cl)ccc1[N+](=O)[O-]` (stereo not given), “inactive”; in that of `CCCCCCCCOC(=O)c1ccccc1C(=O)OCCCCCCCC`, “inactive”.
The result for `CC(C)C(=O)OCC(C)(C)C(OC(=O)C(C)C)C(C)C` (stereo not given) reads “inactive”; that for `C=CC(=O)OCCO`, “inactive”; that for `Cc1ccc(N)c(N)c1`, “inactive”.
As for `C[C@]12CCC(=O)C(O)=C1CC[C@@H]1[C@@H]2CC[C@]2(C)C(=O)CC[C@@H]12`, the Potency entry is “inactive”.
In the case of `CCOc1cc(Oc2ccc(C(F)(F)F)cc2Cl)ccc1[N+](=O)[O-]` it was “inactive”; in that of `c1ccc(N=Nc2ccccc2)cc1`, “inactive”; in that of `Oc1cc(Cl)ccc1Oc1ccc(Cl)cc1Cl`, “inactive”.
For the compound `CCOP(=S)(OCC)O/N=C(\C#N)c1ccccc1`, the Potency was 63.3 µM (active) and 17.4 µM (active).
As to `Nc1c(Cl)cc([N+](=O)[O-])cc1Cl`, the Potency result was “inactive”.
Consider `Oc1ccc(-c2ccccc2)cc1`, for which the Potency entry was “inactive”.
On to `O=Cc1ccco1`, for which the Potency result is “inactive”.
With `CCc1cccc(CC)c1N(COC)C(=O)CCl`, the Potency result is “inactive”.
On to `CC(C)(c1cc(Cl)c(O)c(Cl)c1)c1cc(Cl)c(O)c(Cl)c1`, for which the Potency result was “inactive”.
In the case of `CC1(C)C(C=C(Cl)Cl)C1C(=O)OC(C#N)c1cccc(Oc2ccccc2)c1` (stereo not given), the Potency result was “inactive”.
As for `O=C(CCl)c1ccccc1`, the Potency entry is “inactive”.
Consider `O=C(O)C(F)(F)C(F)(F)C(F)(F)C(F)(F)C(F)(F)C(F)(F)C(F)(F)F`, for which the Potency entry is “inactive”.
In the case of `CCCCCc1cc(O)cc(O)c1`, the Potency result was “inactive”.
In the case of `CCCCOCCOP(=O)(OCCOCCCC)OCCOCCCC`, the Potency result was “inactive”.
Consider `Brc1ccc(Oc2cc(Br)c(Br)cc2Br)c(Br)c1`, for which the Potency result was “inactive”.
In the case of `N#CCCCl`, the Potency result is “inactive”.
For `CCCCNC(=O)n1c(NC(=O)OC)nc2ccccc21`, the Potency entry is “inactive”.
For `O=[N+]([O-])c1c(Cl)c(Cl)c(Cl)c(Cl)c1Cl`, the Potency is 39.8 µM (active) and 31.7 µM (active).
Regarding `CCCCC(CC)COC(=O)Cl` (stereo not given), the Potency result was “inactive”.
As for `CC(C)c1ccc(CO)cc1`, the Potency result is “inactive”.
Regarding `O=C(NC(=O)c1c(F)cccc1F)Nc1ccc(Cl)cc1`, the Potency entry is “inactive”.
In the case of `CNC(=O)Oc1cccc2c1OC(C)(C)O2`, the Potency is 1.04 µM (active) and 399 nM (active).
As to `O=[N+]([O-])c1cccc2ccccc12`, the Potency result is “inactive”.
In the case of `c1nc[nH]n1`, the Potency result is “inactive”.
The result for `C=CCc1ccc(OC)cc1` reads “inactive”; that for `Cc1ccc2c(c1N)C(=O)c1ccccc1C2=O`, “inactive”.

The record behind these values is PubChem BioAssay (Tox21).
